Among all 420,000 compounds or so, about 64,000 (15%) were called active. Not shown: some 27% with an inconclusive outcome. Calls come from the whole dose curve; as a rule, active = well fitted inhibition curve with a large enough effect; inconclusive = small, poorly fitted or top-dose-only effect; inactive = flat fitted curve, though single readings scatter. A selection follows. Entries that show only a call come without a potency.
Assay: qHTS for Inhibitors of human tyrosyl-DNA phosphodiesterase 1 (TDP1): qHTS in cells in absence of CPT; note: nearly all actives have a fitted effect of over 55% in size
Details: DT40 Tdp1-/- hTDP1 cells, no CPT, ATP luminescence, 48 h; activity change, negative = growth inhibition: at 46.2 µM (top of the series)
Outline: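 Luminescent ATP content (CellTiter-Glo) served as the growth readout. Knockout chicken DT40 cells expressing human TDP1 were exposed to compounds without camptothecin for a minimum 48 hr at 37 °C.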
With `O=C1CSC(=O)N1CCOCCN1C(=O)CSC1=O` the Potency was “inactive”. In the case of `COc1ccc([N+](=O)[O-])cc1N(CC(=O)Nc1ccccc1C(=O)N1CCOCC1)S(C)(=O)=O`, the Potency was “inactive”. With `COc1ccc(CCNC(=O)c2cnc3sc(N4CCCCCC4)nn3c2=O)cc1OC` the Potency was 8.2 µM (active). With `O=C(NN1C(=O)C2C(C1=O)C1C=CC2C12CC2)c1ccccc1Cl` (stereo not given) the Potency was “inactive”. With `COc1ccc(/C=C2/C(=O)OCc3cc(OC)c(OC)cc32)c(OC)c1` the Potency was 29.1 µM (active). With `CCOC(=O)NN1C(=O)c2ccccc2NC1c1ccccc1O` (stereo not given) the Potency was 23.1 µM (active). For `COc1ccc(N2CCN(CCNC(=O)CCN3C(=O)COc4ccccc43)CC2)cc1`, the Potency was “inactive”. With `C=CCn1c(COc2ccccc2F)nnc1SCC(=O)N1CC(=O)Nc2ccccc21` the Potency was “inactive”. For `COc1ccccc1CCC(=O)NNC(=O)c1ccncc1`, the Potency was “inactive”. With `Cc1[nH]n(-c2ccccc2)c(=O)c1N=Nc1ccccc1C(=O)N1CCCCC1` the Potency was “inactive”. With `COC(=O)c1scc(S(=O)(=O)C(C)(C)C)c1-n1cccc1` the Potency was “inactive”. In the case of `CCCCc1nc2ccccc2c(NC(=O)CN2CCN(C)CC2)c1CCC`, the Potency was “inactive”. With `OC(COc1ccc(CN2CCSCC2)cc1)CN1CCCCC1` (stereo not given) the Potency was “inactive”. For `O=C(c1ccc2c(c1)OCO2)N1CCN(C(=O)c2ccco2)CC1`, the Potency was “inactive”. In the case of `Cc1ccc(-c2noc(CSc3nnc(-c4ccncc4)n3-c3ccc(F)cc3)n2)cc1`, the Potency was 18.4 µM (active). In the case of `CC(=O)c1cccc(NC(=S)N2CCN(S(C)(=O)=O)CC2)c1`, the Potency was “inactive”. With `Cc1nn(C)c(C)c1CN(C(=O)CCc1nnc(Cc2c[nH]c3ccccc23)o1)C(C)C` the Potency was 16.4 µM (active). With `O=c1[nH]c(CCl)nc2cc(-c3ccc(Cl)cc3)sc12` the Potency was 2.31 µM (active). In the case of `CN(C)c1cccc2ccccc12`, the Potency was “inactive”. For `O=[N+]([O-])c1cccc(/C([O-])=C(/C(=S)Nc2ccccc2F)[n+]2ccccc2)c1`, the Potency was “inactive”. For `CC(=O)N1CC(=O)N(CC(=O)Nc2ccc(Br)cc2)C1=S`, the Potency was “inactive”. With `CC(=O)NC(Cc1ccccc1)C(=O)NC1CCN(c2ncccc2[N+](=O)[O-])CC1` (stereo not given) the Potency was “inactive”. With `Cc1cc(=O)oc2cc(OCC(=O)N3CCN(c4ccc(F)cc4)CC3)c(Cl)cc12` the Potency was “inactive”. For `COCC(=O)Nc1c(I)c(C(=O)NCC(O)CO)c(I)c(C(=O)N(C)CC(O)CO)c1I` (stereo not given), the Potency was “inactive”. For `Cn1c(CC(=O)Nc2ccc(F)cc2)nnc1SCC(=O)NC1CCCCC1`, the Potency was “inactive”. For `Cc1ccc(/C=N/NC(=O)C(NC(=O)c2ccccc2)c2n[nH]c(=O)c3ccccc23)cc1` (stereo not given), the Potency was “inactive”. With `Cc1cc(C)c2cc(C#N)c(N3CCNCC3)nc2c1` the Potency was 18.4 µM (active). For `C=C(C)CNC(=S)N/N=C/c1ccccc1OCC(=O)O`, the Potency was “inactive”. In the case of `Cc1ccc(NC(=O)Cn2nc(C)c3ccccc3c2=O)c(C)c1`, the Potency was “inactive”. In the case of `O=C(NC(c1ccc(Cl)cc1)c1cnccn1)C1CCN(Cc2ccc(Cl)cc2)CC1` (stereo not given), the Potency was 20.6 µM (active). With `O=C(NCc1ccc(F)cc1)C1CCN(C(=O)Nc2ccc(F)cc2)CC1` the Potency was “inactive”. For `COc1ccc(CNC(=O)c2ccc(Br)s2)cc1OC`, the Potency was “inactive”. In the case of `NCCCC[C@@H]1NC(=O)[C@H](CCC(=O)O)NC(=O)c2cc([N+](=O)[O-])cc(I)c2NCC[C@@H](C(N)=O)NC1=O`, the Potency was “inactive”. With `O=C(NCCc1ccccn1)c1cc(-c2ccc(Cl)cc2)nc2ccccc12` the Potency was 18.4 µM (active). For `CCC(=O)Nc1ccc(C(=O)NNC(=O)c2ccc(Cl)cc2)cc1`, the Potency was “inactive”. For `OCCC1CN(Cc2ccc(Oc3ncccn3)cc2)CCN1CCc1ccccc1` (stereo not given), the Potency was “inactive”. For `CCCCn1c(N)c(N(CC)C(=O)c2ccccc2C(F)(F)F)c(=O)[nH]c1=O`, the Potency was “inactive”. For `O=C(N/N=C/c1ccc(O)c2ccccc12)c1cccnc1`, the Potency was “inactive”. For `C=C(C)CNC(=S)/N=c1\scc(C)n1CC`, the Potency was 20.6 µM (active). In the case of `COc1ccc(OC)c(CNC(=O)Cn2nc(C)c3c(C)n(-c4ccc(C)cc4)nc3c2=O)c1`, the Potency was 16.4 µM (active). In the case of `Cc1cc(C)c(NC(=O)CN2CCCCCC2)c(C)c1`, the Potency was “inactive”. With `COCCNC(=O)CSc1nc2c(n1-c1ccccc1)CCCC2` the Potency was “inactive”. For `COc1cccc(CNC(=O)CCCC(=O)Nc2cccc([N+](=O)[O-])c2)c1`, the Potency was “inactive”. For `O=C(CCSCc1ccccc1F)N1CCN(c2ccc(Cl)cc2)CC1`, the Potency was 18.4 µM (active). In the case of `CCn1cc(C(=O)NCC(=O)NC(C)(C)CO)c(=O)c2cc3c(cc21)OCO3`, the Potency was “inactive”. In the case of `CSCC[C@H](NC(=O)NCCc1ccc(F)cc1)C(=O)O`, the Potency was “inactive”. For `CC(C)[C@@H]1NC(=O)c2cc([N+](=O)[O-])cc(I)c2NCCC[C@@H](C(=O)NC(CC(=O)O)C(N)=O)NC(=O)[C@H](CO)NC1=O` (stereo not given in full), the Potency was “inactive”. For `CC(=O)/C(=N\Nc1ccc(Cl)cc1Cl)Sc1cccc2cccnc12`, the Potency was 4.11 µM (active). For `Cc1cccc(NC(=S)N2CCC(C(=O)c3ccc(F)cc3)CC2)c1`, the Potency was 13 µM (active). For `CN(C)S(=O)(=O)c1ccc(Oc2ccc(S(=O)(=O)N(C)C)cc2)cc1`, the Potency was 18.4 µM (active). In the case of `COc1ccc(CNC(=O)C2CCN(S(C)(=O)=O)CC2)cc1`, the Potency was “inactive”. For `CC(NC(=O)c1cc2c(=O)n3ccccc3nc2n(C(C)C)c1=N)c1ccccc1` (stereo not given), the Potency was 18.4 µM (active). In the case of `CC(C)c1ccc(N2CC(C(=O)Nc3nccs3)CC2=O)cc1` (stereo not given), the Potency was “inactive”. In the case of `COc1ccc2oc(C(=O)NCc3ccco3)c(C)c2c1`, the Potency was “inactive”. With `CONC(=O)c1cc(OCC(F)(F)F)ccc1OCC(F)(F)F` the Potency was “inactive”. In the case of `CC(=O)c1ccc(N2CCN(CC(=O)Nc3ccccc3N3CCOCC3)CC2)cc1`, the Potency was 10.3 µM (active). In the case of `Cc1ccc(CN2C(=O)CCC2C(=O)NCCCN2CCCCC2C)cc1` (stereo not given), the Potency was “inactive”. In the case of `N#Cc1ccc(COC(=O)Cn2nnc(-c3ccccc3)n2)cc1`, the Potency was “inactive”. For `CC(=O)c1cccc(-c2cnc3c(NC=O)cc(-c4ccc(N(C)C)cc4)cn23)c1`, the Potency was 8.2 µM (active). For `Cc1nnc(SCC(=O)N(C(C)C)C(C)C)nc1C`, the Potency was “inactive”. For `O=C(Nc1cccn(Cc2c(Cl)cccc2Cl)c1=O)c1ccc(Cl)cc1`, the Potency was “inactive”. With `COc1ccccc1NC(=O)CCCc1c[nH]c2ccccc12` the Potency was “inactive”. In the case of `Cc1nc2c(c(C)nn2-c2ccccc2)c(C)c1C`, the Potency was “inactive”. For `CCn1cc(/C=C(\NC(=O)c2ccc(C)cc2)C(=O)NCCN2CCOCC2)c2ccccc21`, the Potency was “inactive”. For `Cc1ccc2nc(SCC(=O)N3CCN(c4ccccc4)CC3)nc(=O)n2c1`, the Potency was “inactive”. With `CCC(C)(NC(=O)c1ccccn1)C(=O)NC1CCCCC1` (stereo not given) the Potency was “inactive”. With `COc1ccc(CNC(=O)COC(=O)C(CCSC)N2C(=O)c3ccccc3C2=O)cc1` (stereo not given) the Potency was “inactive”. With `Cc1cccc(NC(=O)C2CCCN(C(=O)Nc3ccc(F)cc3)C2)c1C` (stereo not given) the Potency was “inactive”. With `CCOc1ccc(N2C(=O)CSC2=NC#N)cc1` the Potency was “inactive”. In the case of `CC(Oc1ccc(Cl)cc1)C(=O)Nc1ncccn1` (stereo not given), the Potency was “inactive”. For `Cc1ccc(NS(=O)(=O)c2ccc(-c3ccc(=O)[nH]n3)o2)c(C)c1`, the Potency was “inactive”. For `COc1ccc(C2C3=C(CCCC3=O)N(CC(=O)O)C3=C2C(=O)CCC3)cc1`, the Potency was “inactive”. In the case of `O=C(CN1C(=O)C2C3C=CC(C3)C2C1=O)NCC1COc2ccccc2O1` (stereo not given), the Potency was “inactive”. With `O=C(Cc1c(F)cccc1Cl)Nc1ccc(-n2cnnn2)cc1` the Potency was “inactive”. In the case of `O=C(Cc1nn[nH]n1)NCCC1=CCCCC1`, the Potency was “inactive”. In the case of `Cc1ccc(OCCCC(=O)N2CCOCC2)c(C)c1`, the Potency was “inactive”. With `Cc1cccc(-n2ccnc2SCC(=O)Nc2cccc3ccccc23)c1C` the Potency was 16.4 µM (active). In the case of `COC(=O)c1ccc(COC(=O)CNC(=O)c2cccc(OC)c2)o1`, the Potency was “inactive”. With `O=C(CCn1c(=S)[nH]c2ccccc2c1=O)NCCCN1CCCC1=O` the Potency was “inactive”. With `Cc1ccc(Cl)cc1NC(=O)C(C)n1nnc2sc(-c3ccccc3)cc2c1=O` (stereo not given) the Potency was “inactive”. For `Cc1[nH]n(C)c(=O)c1C(=O)c1c(-c2c(Cl)cccc2Cl)noc1C`, the Potency was “inactive”. With `Cc1cccc(OCC(=O)Nc2ccccc2F)c1` the Potency was “inactive”. In the case of `Cc1ccc2nc(NCCCNC(=O)c3cnccn3)c(C#N)cc2c1`, the Potency was “inactive”. In the case of `COc1ccc(CC(=O)Nc2nc3n(n2)C(c2ccccc2)CC(=O)N3)cc1OC` (stereo not given), the Potency was “inactive”. In the case of `COc1ccc(C(CCNCc2ccccc2F)c2ccc(F)cc2)cc1` (stereo not given), the Potency was 13 µM (active). In the case of `Cc1ccc(NC(=O)c2nc[nH]c2C(=O)N2CCCCC2)c(C(=O)c2ccccc2)c1`, the Potency was “inactive”. With `COC(=O)NNC(=O)C1CCC(C)CC1` (stereo not given) the Potency was “inactive”. In the case of `Cc1ccccc1NC(=O)c1cc(S(=O)(=O)Nc2cccc(C(=O)O)c2)ccc1Cl`, the Potency was “inactive”. For `CCCCOc1ccc(C(=O)NCC(=O)OCC(=O)c2c(N)n(C)c(=O)n(C)c2=O)cc1`, the Potency was “inactive”. For `CCN(CC)CCNC(=O)c1cc(S(C)(=O)=O)ccc1OC`, the Potency was “inactive”. With `O=C(CSc1nc2ccccc2c(=O)n1-c1ccc(F)cc1)NC1CC1` the Potency was “inactive”. In the case of `Cc1ccc(CNC(=O)CCS(=O)(=O)c2ccc3c(c2)CC(C)N3C(=O)C2CC2)o1` (stereo not given), the Potency was 25.9 µM (active). For `CC(C)(C)NC(=O)C(c1ccncc1)N(C(=O)CNC(=O)c1ccco1)c1ccc2c(c1)OCO2` (stereo not given), the Potency was “inactive”. For `COc1ccc(-c2nnc(SCC(=O)Nc3cccnc3Cl)n2C)cc1`, the Potency was “inactive”. With `Cc1cc(C)n2nc(C(=O)Oc3ccc4c(c3)OCO4)nc2n1` the Potency was “inactive”. In the case of `CC(C)OC(=O)CC(=O)CC(O)c1cccc([N+](=O)[O-])c1` (stereo not given), the Potency was “inactive”. In the case of `Cc1c(NC(=O)c2cccnc2)c(=O)n(-c2ccccc2)n1C`, the Potency was “inactive”. With `COc1cc(-c2cccnc2)cc2c1OCCN(C(=O)Cc1csc(C)n1)C2` the Potency was “inactive”. In the case of `Cc1nn(C(C)C(=O)NCCc2ccccc2)c(=O)c2c1sc1ccccc12` (stereo not given), the Potency was 16.4 µM (active). With `C=CCNC(=S)NNC(=O)c1ccc(Br)o1` the Potency was “inactive”. With `Cc1csc(NC(=O)CSc2nc(=O)n(CCCN(C)C)c3c2CCC3)n1` the Potency was “inactive”. With `O=C(Nc1ccc2c(c1)OCCO2)c1cnccn1` the Potency was “inactive”. With `O=C(O)C1CCCN(CCC=C(c2ccccc2)c2ccccc2)C1` (stereo not given) the Potency was “inactive”. For `Cc1cc(C(C)(C)C)oc1C(=O)N(CC(=O)NC1CCCC1)Cc1ccc(Cl)cc1`, the Potency was 14.1 µM (active). In the case of `CCN1C(=NCc2ccc(OC)cc2)N[C@@H](CCc2ccccc2)[C@H](C(=O)NCc2ccc(OC)cc2)[C@H]1C`, the Potency was 9.2 µM (active).
Potency is the fitted concentration of half-maximal effect.
